The values that follow come from PubChem BioAssay (NCATS).

Test [1] deals with Glucocorticoid receptor (Homo sapiens) (UniProt P04150). Briefly: qHTS assay for small molecule agonists of glucocorticoid receptor signaling (AID 588532; active = well fitted curve in the direction sought with a large enough effect in the signal ratio, with a control signal flat; the % refers to the signal ratio;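 note: 100% = dexamethasone at 0.1 µM and 0% = DMSO only wells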). The following applies: HeLa MMTV-bla, beta-lactamase ratio, agonist, 18 h; stronger effect = higher value; percent of dexamethasone control, DMSO zero. The method in brief: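 Stimulation of a glucocorticoid response element-driven beta-lactamase gene was measured in HeLa cells. Responses were scaled between DMSO basal and 0.1 uM dexamethasone, then fitted for half-maximal stimulation.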

For test [2] the target is unchanged. Briefly: qHTS assay for small molecule antagonists of glucocorticoid receptor signaling (AID 588533; active = well fitted inhibition curve with a large enough effect in the signal ratio, with a control signal flat, not every such curve was filed as active; the % refers to the signal ratio;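 note: cells stimulated with 2 nM dexamethasone as agonist; % is set by controls: 0 for no effect and ±100 for the full control effect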). The following applies: HeLa MMTV-bla, GRE beta-lactamase ratio, antagonist mode, 18 h; series mostly up to 76.8 µM. An outline of the steps:
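Antagonist-mode qHTS: compound titrations added to GRE-bla HeLa cells, then dexamethasone 2 nM final; 18 h, 37 C. CCF4 FRET fluorescence normalized to dexamethasone and DMSO; IC50 from Hill fit.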
Background: Quantitative high-throughput screening tests each substance at several concentrations.

Test [3] can be described thus: qHTS assay for small molecule antagonists of peroxisome proliferator-activated receptor delta signaling (AID 588535; active = well fitted inhibition curve with a large enough effect in the signal ratio, with a control signal flat, not every such curve was filed as active; the % refers to the signal ratio;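 for max response: cells co-treated with a PPAR-delta agonist as stimulator during compound exposure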). The following applies: HEK293T PPARd-UAS-bla, beta-lactamase FRET ratio, 18 h; 460 nm channel. The method in brief: (§1)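 GeneBLAzer PPAR-delta-UAS-bla HEK293T cells in medium with 2% charcoal/dextran FBS were preincubated 5 hrs at 37 C, then given compounds, incubated 18 hrs at 37 C, and read by CCF4 beta-lactamase fluorescence; IC50 from Hill fits.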

Test [4] addresses Peroxisome proliferator-activated receptor delta (Homo sapiens) (UniProt Q03181). Described as above. The settings on record: HEK293T PPARd-UAS-bla, beta-lactamase FRET ratio, 18 h; series mostly up to 76.7 µM. The method in brief:
as §1

The target in test [5] is Peroxisome proliferator-activated receptor gamma (Homo sapiens) (UniProt P37231). The test can be described thus: qHTS assay for small molecule agonists of peroxisome proliferator-activated receptor gamma signaling (AID 588536; active = well fitted curve in the direction sought with a large enough effect in the signal ratio, with a control signal flat, not every such curve was filed as active; the % refers to the signal ratio;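 note: 0% = DMSO basal wells and 100% = rosiglitazone at 2 µM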). The following applies: HEK293 PPARg-UAS-bla, beta-lactamase ratio, 16 h, percent of rosiglitazone response, DMSO as zero; series mostly up to 76.7 µM. An outline of the steps:
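Ratiometric blue/green fluorescence (405 nm excitation; 460 and 530 nm emission) from CCF4-loaded HEK293 reporter cells serves as signal. Exposure to test compounds lasts 16 h at 37 C in medium containing 1% charcoal/dextran-treated serum.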

The target in test [6] is Vitamin D3 receptor (Homo sapiens) (UniProt P11473). The test can be described thus: qHTS assay for small molecule agonists of vitamin D receptor signaling (AID 588543).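 Note: 0% = DMSO basal and 100% = reference agonist control.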 The settings on record: HEK293T VDR-UAS-bla, beta-lactamase ratio, 16 h; series mostly up to 76.8 µM. An outline of the steps:
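Measured: β-lactamase reporter activity (CCF4, 405 nm excitation, 460/530 nm emission) in HEK293T VDR-UAS-bla cells after 16 h compound exposure at 37 °C. Normalization against 50 nM 1α,25-dihydroxyvitamin D3 and DMSO; Hill-fit EC50.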

Test [7] can be described thus: qHTS assay for small molecule agonists of retinoid X receptor alpha signaling (AID 588544).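 For activation: 0% = DMSO basal wells and 100% = reference agonist.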 The settings on record: HEK293T RXRa-UAS-bla, beta-lactamase reporter, 18 h; 530 nm emission.
Test [8] has as its target Retinoic acid receptor RXR-alpha (Homo sapiens) (UniProt P19793). The test is described as above. The settings on record: HEK293T RXRa-UAS-bla, beta-lactamase reporter, 18 h; series mostly up to 76.7 µM.
The target of test [9] is Thyroid hormone receptor beta (Homo sapiens) (UniProt P10828). Briefly: qHTS assay for small molecule agonists of thyroid hormone receptor beta signaling (AID 588545).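 Note: 0% = DMSO only and 100% = 10 nM T3.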 The settings on record: TR-UAS-bla GripTite HEK 293, beta-lactamase ratio, agonist mode, 18 h, percent of T3 response, DMSO as zero; series mostly up to 76.7 µM. The method in brief: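 TR-UAS-bla GripTite HEK 293 cells (2500/well, medium with 2% charcoal/dextran FBS) were treated in agonist mode for 18 h at 37 C, titrated. Beta-lactamase was read by CCF4 ratio after 2 h; normalized to 10 nM T3 (100%) and DMSO, Hill-fitted for EC50 and efficacy.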

Test [10] in a line: qHTS assay for small molecule antagonists of retinoid X receptor alpha signaling (AID 588546; active = well fitted inhibition curve with a large enough effect in the signal ratio, with a control signal flat, not every such curve was filed as active; the % refers to the signal ratio;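 note: cells stimulated with 9-cis-retinoic acid as agonist; % is set by controls: 0 for no effect and ±100 for the full control effect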). The following applies: HEK293T RXRa-UAS-bla, beta-lactamase ratio, antagonist mode; measured here: W530 green channel, cytotoxicity proxy. The method in brief: (§2)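 Beta-lactamase reporter inhibition, read as CCF4 fluorescence ratio (ex 405, em 460/530 nm) after 2 h at RT. HEK293T UAS-bla cells, 2500/well, were stimulated with 9-cis-RA at 500 or 100 nM final alongside test compound for 18 h at 37 C.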

Test [11] deals with Retinoic acid receptor RXR-alpha (Homo sapiens) (UniProt P19793). Described as above. The settings on record: HEK293T RXRa-UAS-bla, beta-lactamase ratio, antagonist mode. The method in brief:
as §2

The target of test [12] is Voltage-gated inwardly rectifying potassium channel KCNH2 (Homo sapiens) (UniProt Q12809). Briefly: qHTS Assay for Small Molecule Inhibitors of the Human hERG Channel Activity (AID 588834; active = well fitted inhibition curve with a large enough effect;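 note: top concentration of the series differs between compounds; % is set by controls: 0 for no effect and ±100 for the full control effect; lower thallium flux fluorescence means stronger hERG block; nearly all actives have a fitted effect of over 50% in size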). The settings on record: U2OS BacMam hERG, FluxOR thallium flux fluorescence; series mostly up to 92.2 µM. An outline of the steps: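 Blockade is seen as reduced FluxOR thallium-flux fluorescence in U2OS cells expressing hERG from a BacMam construct, in Opti-MEM with 2% FCS. Concentration-response data fitted to the Hill equation for AC50.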

Test [13] in a line: qHTS assay for small molecule agonists of the antioxidant response element (ARE) signaling pathway (AID 651741; active = well fitted activation curve with a large enough effect in the signal ratio; the % refers to the signal ratio; note: % of control where 0% means no effect). The following applies: HepG2 ARE-bla reporter, beta-lactamase FRET ratio, 16 h; series mostly up to 96 µM. An outline of the steps: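 ARE-bla HepG2 cells (beta-lactamase reporter under ARE control) were plated at 2,000 cells/well, preincubated 5 h at 37 C/5% CO2, then treated with DMSO-dissolved compounds for 16 h at 37 C; LiveBLAzer B/G FRET substrate added, fluorescence read after 2 h at room temperature.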

The nature of test [14]: qHTS assay for small molecule activators of the p53 signaling pathway (AID 651743; active = well fitted activation curve with a large enough effect in the signal ratio, not every such curve was filed as active; the % refers to the signal ratio; note: % of control where 0% means no effect). The following applies: HCT-116 p53RE-bla, beta-lactamase FRET ratio, 16 h; stronger effect = higher value. The method in brief: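 p53RE-bla HCT-116 cells with a stably integrated beta-lactamase reporter under p53 response elements were plated, rested 5 hours at 37 C/5% CO2, then exposed to compounds in DMSO for 16 hours at 37 C. LiveBLAzer B/G FRET substrate was read after 2 hours at room temperature.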

Test [15] is described as follows: qHTS assay for small molecule activators of the nuclear factor-kappa B (NF-kB) signaling pathway (AID 651749; active = well fitted activation curve with a large enough effect in the signal ratio; the % refers to the signal ratio; note: % of control where 0% means no effect). The following applies: NF-kB-bla ME-180 cells, beta-lactamase FRET ratio, 16 h; stronger effect = higher value. An outline of the steps: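 ME-180 cells stably carrying a beta-lactamase reporter under an NF-kB response element were exposed to compound or DMSO vehicle for 16 hr at 37C, 5% CO2. Pathway activation was read by FRET, since reporter expression disrupts FRET.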

The target of test [16] is Thyroid hormone receptor beta (Homo sapiens) (UniProt P10828). The test can be described thus: qHTS assay for small molecule antagonists of thyroid hormone receptor beta signaling (AID 588547; active = well fitted inhibition curve with a large enough effect in the signal ratio, with a control signal flat, not every such curve was filed as active; the % refers to the signal ratio;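 note: cells stimulated with 0.4 nM T3 agonist during compound exposure; % is set by controls: 0 for no effect and ±100 for the full control effect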). The settings on record: TR-UAS-bla HEK293, beta-lactamase ratio, antagonist mode, 18 h. An outline of the steps:
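TR-UAS-bla GripTite HEK293 cells in 2% charcoal/dextran FBS medium were preincubated 4 h at 37 C, given compound (0.59 nM to 92 uM) plus 0.4 nM T3 (final) for 18 h, then CCF4 for 2 h at RT; Hill fit gave IC50.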

Test [17] deals with Vitamin D3 receptor (Homo sapiens) (UniProt P11473). The test can be described thus: qHTS assay for small molecule antagonists of vitamin D receptor signaling (AID 588541).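 Note: receptor activated by calcitriol during compound treatment; % is set by controls: 0 for no effect and ±100 for the full control effect.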 The following applies: HEK293T VDR-UAS-bla, beta-lactamase ratio, antagonist mode; series mostly up to 76.7 µM. The method in brief:
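VDR-UAS-bla HEK293T cells (2000/well, 2% charcoal-stripped FBS) were treated with titrated compounds plus 1-alpha,25-dihydroxyvitamin D3 (50 nM or 3 nM final) for 16 h at 37 C. CCF4 beta-lactamase fluorescence was read; Hill fits gave IC50.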

Results filed as inconclusive are left out. The source made the active and inactive calls. Unless noted, calls come from the whole dose curve.

Peroxisome proliferator-activated receptor gamma (Homo sapiens), sequence (P37231 whole entry, looked up): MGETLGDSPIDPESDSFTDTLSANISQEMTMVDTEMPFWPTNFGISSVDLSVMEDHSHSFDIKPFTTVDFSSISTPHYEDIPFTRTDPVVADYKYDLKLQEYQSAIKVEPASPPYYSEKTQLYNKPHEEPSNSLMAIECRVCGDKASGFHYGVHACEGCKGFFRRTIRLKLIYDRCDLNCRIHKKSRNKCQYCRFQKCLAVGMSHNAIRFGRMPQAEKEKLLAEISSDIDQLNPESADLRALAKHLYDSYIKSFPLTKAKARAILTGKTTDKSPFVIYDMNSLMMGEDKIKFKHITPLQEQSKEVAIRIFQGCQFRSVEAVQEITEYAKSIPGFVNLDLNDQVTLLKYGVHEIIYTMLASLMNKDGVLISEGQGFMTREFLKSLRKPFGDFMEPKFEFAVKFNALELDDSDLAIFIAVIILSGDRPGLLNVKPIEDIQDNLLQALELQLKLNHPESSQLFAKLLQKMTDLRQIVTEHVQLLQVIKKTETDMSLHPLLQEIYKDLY
Retinoic acid receptor RXR-alpha (Homo sapiens), sequence (P19793 whole entry, looked up): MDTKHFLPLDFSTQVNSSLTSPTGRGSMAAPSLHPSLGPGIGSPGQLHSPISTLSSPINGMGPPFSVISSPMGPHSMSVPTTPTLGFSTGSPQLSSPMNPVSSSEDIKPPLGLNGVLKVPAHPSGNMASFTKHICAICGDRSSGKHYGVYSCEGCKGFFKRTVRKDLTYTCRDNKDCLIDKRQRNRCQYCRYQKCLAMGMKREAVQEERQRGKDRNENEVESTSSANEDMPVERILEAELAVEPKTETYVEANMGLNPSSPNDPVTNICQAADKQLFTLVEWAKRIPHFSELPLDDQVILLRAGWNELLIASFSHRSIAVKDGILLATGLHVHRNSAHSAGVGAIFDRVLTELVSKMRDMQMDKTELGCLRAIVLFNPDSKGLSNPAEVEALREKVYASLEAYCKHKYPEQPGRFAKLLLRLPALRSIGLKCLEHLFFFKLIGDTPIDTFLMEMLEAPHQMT
Thyroid hormone receptor beta (Homo sapiens), sequence (P10828 whole entry, looked up): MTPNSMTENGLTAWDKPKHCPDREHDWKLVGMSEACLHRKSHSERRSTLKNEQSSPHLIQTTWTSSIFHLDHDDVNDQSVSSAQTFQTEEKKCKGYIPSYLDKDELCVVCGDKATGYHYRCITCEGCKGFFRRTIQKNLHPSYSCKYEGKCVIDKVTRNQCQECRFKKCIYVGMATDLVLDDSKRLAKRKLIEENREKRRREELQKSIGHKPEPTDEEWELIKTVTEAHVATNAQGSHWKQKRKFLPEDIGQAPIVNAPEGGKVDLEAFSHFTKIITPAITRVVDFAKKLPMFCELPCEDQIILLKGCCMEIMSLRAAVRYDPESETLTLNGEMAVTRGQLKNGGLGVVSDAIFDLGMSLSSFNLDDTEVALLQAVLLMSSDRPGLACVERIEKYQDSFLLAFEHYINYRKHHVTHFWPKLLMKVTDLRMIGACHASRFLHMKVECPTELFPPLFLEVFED
Peroxisome proliferator-activated receptor delta (Homo sapiens), sequence (Q03181 whole entry, looked up): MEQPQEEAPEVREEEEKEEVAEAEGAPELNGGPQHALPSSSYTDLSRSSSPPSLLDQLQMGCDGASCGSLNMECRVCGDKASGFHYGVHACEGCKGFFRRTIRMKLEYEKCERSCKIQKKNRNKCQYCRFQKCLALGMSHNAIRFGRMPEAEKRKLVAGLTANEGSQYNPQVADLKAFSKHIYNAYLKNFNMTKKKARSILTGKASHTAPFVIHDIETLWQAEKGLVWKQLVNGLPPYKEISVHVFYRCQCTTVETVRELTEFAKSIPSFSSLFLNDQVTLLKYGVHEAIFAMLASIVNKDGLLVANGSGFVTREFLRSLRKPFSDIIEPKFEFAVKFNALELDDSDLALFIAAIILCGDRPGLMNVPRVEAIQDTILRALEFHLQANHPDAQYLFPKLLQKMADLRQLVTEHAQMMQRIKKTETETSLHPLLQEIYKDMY
Voltage-gated inwardly rectifying potassium channel KCNH2 (Homo sapiens), sequence (Q12809 whole entry, looked up): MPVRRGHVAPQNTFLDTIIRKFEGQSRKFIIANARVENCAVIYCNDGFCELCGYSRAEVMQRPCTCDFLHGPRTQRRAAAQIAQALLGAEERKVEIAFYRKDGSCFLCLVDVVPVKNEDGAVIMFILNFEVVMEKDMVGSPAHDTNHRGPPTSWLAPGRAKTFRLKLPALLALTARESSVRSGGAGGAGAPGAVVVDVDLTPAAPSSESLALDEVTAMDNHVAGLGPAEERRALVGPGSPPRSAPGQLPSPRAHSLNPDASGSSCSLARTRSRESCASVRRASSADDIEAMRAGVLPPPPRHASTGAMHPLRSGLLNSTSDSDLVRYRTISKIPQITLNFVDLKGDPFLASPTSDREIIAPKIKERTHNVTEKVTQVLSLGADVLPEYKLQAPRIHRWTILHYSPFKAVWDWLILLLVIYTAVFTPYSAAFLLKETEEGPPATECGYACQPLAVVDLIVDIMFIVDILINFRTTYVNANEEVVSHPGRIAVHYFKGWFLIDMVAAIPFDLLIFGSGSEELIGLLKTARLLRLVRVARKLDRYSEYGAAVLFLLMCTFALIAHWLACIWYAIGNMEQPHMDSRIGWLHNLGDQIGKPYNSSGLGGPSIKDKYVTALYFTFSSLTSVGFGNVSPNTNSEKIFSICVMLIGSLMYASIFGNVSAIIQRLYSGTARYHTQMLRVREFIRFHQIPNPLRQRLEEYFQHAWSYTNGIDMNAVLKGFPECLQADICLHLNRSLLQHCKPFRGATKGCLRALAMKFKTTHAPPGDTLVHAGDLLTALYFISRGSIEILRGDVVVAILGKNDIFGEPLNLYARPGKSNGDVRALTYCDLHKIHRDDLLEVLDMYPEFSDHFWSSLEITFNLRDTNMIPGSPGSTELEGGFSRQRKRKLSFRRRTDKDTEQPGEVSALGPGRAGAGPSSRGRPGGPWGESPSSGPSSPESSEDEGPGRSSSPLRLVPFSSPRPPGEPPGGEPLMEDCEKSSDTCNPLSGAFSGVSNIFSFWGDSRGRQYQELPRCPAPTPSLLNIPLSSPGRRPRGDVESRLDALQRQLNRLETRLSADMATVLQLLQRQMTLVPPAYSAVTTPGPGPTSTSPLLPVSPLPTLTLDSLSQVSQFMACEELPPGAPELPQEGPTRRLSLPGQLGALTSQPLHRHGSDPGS
Glucocorticoid receptor (Homo sapiens), sequence (P04150 whole entry, looked up): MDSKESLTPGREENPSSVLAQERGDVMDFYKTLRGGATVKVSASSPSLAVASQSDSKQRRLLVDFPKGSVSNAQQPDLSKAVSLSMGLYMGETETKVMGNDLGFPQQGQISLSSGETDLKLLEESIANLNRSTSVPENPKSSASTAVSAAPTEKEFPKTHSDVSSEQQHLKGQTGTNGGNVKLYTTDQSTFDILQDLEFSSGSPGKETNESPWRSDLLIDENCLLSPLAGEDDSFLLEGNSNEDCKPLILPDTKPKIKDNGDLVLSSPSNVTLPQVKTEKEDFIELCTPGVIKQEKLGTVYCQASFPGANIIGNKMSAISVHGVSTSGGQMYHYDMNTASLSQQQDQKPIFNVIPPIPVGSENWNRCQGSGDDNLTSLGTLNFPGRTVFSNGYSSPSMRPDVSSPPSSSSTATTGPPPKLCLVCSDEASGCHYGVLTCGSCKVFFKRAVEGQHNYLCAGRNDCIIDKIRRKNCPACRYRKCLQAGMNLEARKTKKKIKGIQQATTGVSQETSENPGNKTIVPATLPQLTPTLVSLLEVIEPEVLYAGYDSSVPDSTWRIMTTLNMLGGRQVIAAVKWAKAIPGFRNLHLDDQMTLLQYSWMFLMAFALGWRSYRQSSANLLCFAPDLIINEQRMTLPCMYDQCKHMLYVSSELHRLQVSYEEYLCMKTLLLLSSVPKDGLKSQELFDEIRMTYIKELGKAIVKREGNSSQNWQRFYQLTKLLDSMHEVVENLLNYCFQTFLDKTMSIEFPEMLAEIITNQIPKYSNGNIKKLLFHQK
Vitamin D3 receptor (Homo sapiens), sequence (P11473 whole entry, looked up): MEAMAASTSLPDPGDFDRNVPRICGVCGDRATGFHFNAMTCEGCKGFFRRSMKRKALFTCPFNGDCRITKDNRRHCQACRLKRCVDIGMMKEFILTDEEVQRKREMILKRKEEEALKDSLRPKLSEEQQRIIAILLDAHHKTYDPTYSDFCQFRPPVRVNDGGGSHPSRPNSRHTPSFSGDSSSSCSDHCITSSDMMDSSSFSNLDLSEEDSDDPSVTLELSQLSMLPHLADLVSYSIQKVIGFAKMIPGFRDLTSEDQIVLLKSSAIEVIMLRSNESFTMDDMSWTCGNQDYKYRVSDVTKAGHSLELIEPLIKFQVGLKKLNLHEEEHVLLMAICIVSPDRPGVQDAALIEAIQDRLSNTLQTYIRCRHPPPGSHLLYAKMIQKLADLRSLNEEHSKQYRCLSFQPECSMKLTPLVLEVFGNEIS

In the case of `CCC(C)=O`, the results for the activation in test [1], in [14] and in [15] were -3.19% (inactive), -2.15% (inactive) and -1.44% (inactive), respectively. The result in [2], in [5], in test [6], in test [8] and in test [9] was inactive. The max response was -36.3% in test [3], -3% in test [7], -3.56% in test [10] and 0.0353% (inactive) in test [11]. Moreover, the Potency result in test [4], in [12] and in [13] was “inactive” throughout.

Regarding `Cc1ccc2ncccc2c1`, the activation is 6.61% (inactive) in test [1], -3.29% (inactive) in [14] and -1.62% (inactive) in test [15]. The outcome in test [2], in test [5], in test [8] and in test [9] was inactive. In addition, the max response was 20.6% in test [3], -4.8% in [7], -2.62% in test [10] and 2.87% (inactive) in test [11]. Moreover, the Potency result in test [4], in test [12] and in [13] was “inactive” each time. In test [16], the activity change % (negative = inhibition) was 1.73% (inactive).

With `CC(C)(O)C(=O)O`, the activation in test [1] was 5.7% (inactive); in test [14], -1.64% (inactive); in test [15], -0.233% (inactive). The result in test [2], in test [17], in [6], in [8] and in test [9] was inactive. Also, the max response in test [3] is 57.5%; in test [7], -2.22%; in test [10], 2.28%; in test [11], 3.29% (inactive). Besides, the Potency result in test [4], in test [12] and in test [13] was “inactive” throughout. In addition, in test [16], the activity change % (negative = inhibition) is 8.51% (inactive).

With `CC(CCl)OC(C)CCl` (stereo unspecified), the values for the activation in [1], in [14] and in test [15] were 1.48% (inactive), -3.45% (inactive) and 0.22% (inactive), respectively. In addition, the result in test [2], in test [5] and in test [8] was inactive. Moreover, the max response was 6.69% in test [3], 2.52% in [7], -11.8% in test [10] and 19.4% (inactive) in [11]. In addition, the Potency entry in [4] and in [13] was “inactive” in each case. The activity change % (negative = inhibition) in test [16] is -2.31% (inactive).

For the compound `Cc1cc(C)c(N)cc1C`, the activation in test [1] is 5.44% (inactive); in test [15], -0.054% (inactive). The result in test [2], in test [5], in test [6] and in test [8] was inactive. Further, the max response was 2.74% in [3], -11.9% in [7], 3.08% in test [10] and 16.4% (inactive) in test [11]. Also, the Potency entry in [4] and in test [13] was “inactive” in each case. In addition, the activity change % (negative = inhibition) in test [16] was -8.09% (inactive).

In the case of `CC(C)(C)c1ccc(OCC2CO2)cc1` (stereo unspecified), the activation in [1] is -4.85% (inactive). Besides, the outcome in test [2], in [17], in [6], in [8] and in test [9] was inactive. In addition, the max response is 18.6% in test [3], -13.4% in test [7], -2.99% in test [10] and 11.5% (inactive) in test [11]. Also, in test [4], the Potency result was “inactive”. Further, in test [16], the activity change % (negative = inhibition) is 5.82% (inactive).

As for `C=CCOC(=O)COCCC(C)C`, the activation in test [1] was -3.64% (inactive); in [15], -0.303% (inactive). Moreover, the result in test [2], in [5], in [8] and in test [9] was inactive. Moreover, the max response was 79.8% in test [3], -2.63% in [7] and -11.5% in test [10]. In addition, the Potency entry in test [4], in test [12] and in [13] was “inactive” each time.
